The nature of assay [1]: NCI Yeast Anticancer Drug Screen. Data for the rad50 strain (AID 155).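 Further: 0% = growth of vehicle-only cultures of the same strain.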 The following applies: S. cerevisiae rad50 strain growth inhibition; at 50.0 µM; stronger effect = higher value. Summed up: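 Cells are treated with compound, grown, and their growth is then scored against vehicle-only cultures of the same repair-deficient yeast strain.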
The nature of assay [2]: NCI Yeast Anticancer Drug Screen. Data for the mec2-1 strain (AID 157). The following applies: S. cerevisiae mec2-1 strain, at 50.0 µM, stronger effect = higher value. Summed up: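 Growth inhibition is read against vehicle-treated controls after compound exposure of the mec2-1 yeast strain, which is defective in DNA damage repair or cell cycle control.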
A short description of assay [3]: NCI Yeast Anticancer Drug Screen. Data for the sgs1 mgt1 strain (AID 161).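 Further: 0% = growth of cultures given vehicle only.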 To be noted: S. cerevisiae sgs1 mgt1 strain, at 50.0 µM, stronger effect = higher value. Summed up:
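Yeast cells carrying a defined DNA-repair defect were exposed to test compounds. Growth inhibition was measured relative to vehicle-treated controls.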

The nature of assay [4]: NCI Yeast Anticancer Drug Screen. Data for the cln2 rad14 strain (AID 165).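 Further: 0% = growth equal to vehicle treated cultures.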 To be noted: S. cerevisiae cln2 rad14 strain, at 50.0 µM, stronger effect = higher value. Summed up:
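Growth inhibition, relative to vehicle-treated controls, is the read-out. The test organism is a yeast strain with defined genetic alterations, cln2 rad14.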

Assay [5] is described as follows: NCI Yeast Anticancer Drug Screen. Data for the bub3 strain (AID 167). To be noted: S. cerevisiae bub3 mutant strain, at 50.0 µM, stronger effect = higher value. Summed up: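 Part of a panel of yeast mutants defective in DNA damage repair or cell cycle regulation. Each strain is grown with compound, and inhibition is calculated relative to solvent-treated cultures.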
Assay [6] in a line: NCI Yeast Anticancer Drug Screen. Data for the mlh1 rad18 strain (AID 175). To be noted: S. cerevisiae mlh1 rad18 strain growth inhibition; at 50.0 µM; stronger effect = higher value. Summed up:
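Cells of a genetically altered yeast strain, deficient in DNA damage repair, were treated with compound. Their growth was then compared with that of vehicle-treated cultures to give inhibition.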

SMILES strings stand for the structures. Several values for one entry are separate records, joined by “and”; a condition that tells them apart may be missing. Equal entries are not always repeated. Compounds without any hit were thinned out: in the full panel of roughly 79,000, 15% have a hit. Values without a mark were called inactive. Activity calls are given as the source filed them. No stated cut-off is given here; in the data, active means growth inhibition above about 70%; inactive means the rest.

On to `C1CN1Sc1nc(SN2CC2)nc(SN2CC2)n1`, for which the growth inhibition in assay [1] is -1.35%; in assay [2], -5.55%; in assay [3], 19.7%; in assay [4], -73%; in assay [5], 11.8%; in assay [6] it was 27.3%.

With `CCCCC(CC)C(O)P(=O)(OCC)OCC` (centres undefined), the growth inhibition is -0.55% in assay [1]; 19% in assay [2]; -2.3% in assay [3]; -21.9% in assay [4]; 23.7% in assay [5]; 9.9% in assay [6].

Consider `O=S(=O)(c1ccc(O)cc1)c1ccc(O)cc1`, for which the growth inhibition in assay [1] is -5.25% and 0.75%; in assay [2], -2.8% and -7.6%; in assay [3], -3.75% and -4.95%; in assay [4], -11.7% and -36.2%; in assay [5] it was 1.85% and -8.15%; in assay [6], 2.55% and -4.05%.

Consider `O=C1OC(=O)C2C3C=CC(O3)C12` (centres undefined), for which the growth inhibition is -9.15% and -16.2% and 22.6% in assay [1]; -14.2% and -0.8% and -0.1% in assay [2]; -25.2% and 3.95% and 14.6% in assay [3]; 6% and 1.55% and 10.6% in assay [4]; -42.2% and -28.7% and 6.3% in assay [5]; -6.4% and -16.8% and 19.6% in assay [6].

As for `CCN(CC)CCn1ncc2c(N)ncnc21`, the growth inhibition is -0.25% in assay [1]; -9% in assay [2]; -26.4% in assay [3]; -19.6% in assay [4]; -22.8% in assay [5]; -1.15% in assay [6].

`CCOC(=O)Oc1c(Cl)cc(S(=O)(=O)F)cc1Cl`: the growth inhibition in assay [1] is 99.6% (active); in assay [2] it was 99.8% (active); in assay [3] it was 99.6% (active); in assay [4], 99.5% (active); in assay [5] it was 99.7% (active); in assay [6], 99.5% (active).

Turning to `NCCN.NCCN.O=C([O-])C(=O)[O-].[Cl-].[Co+3]`, the growth inhibition in assay [1] was -22.4%; in assay [2] it was -16.7%; in assay [3], -31.8%; in assay [4], -0.45%; in assay [5], -24.6%; in assay [6], -29.8%.

On to `CC(c1ccccc1)N1CCN(C(C)c2ccccc2)CC1` (centres undefined), for which the growth inhibition in assay [1] was 2.75%; in assay [2], -34.5%; in assay [3] it was -31.7%; in assay [4], 26.4%; in assay [5], -30%; in assay [6], 4.95%.

On to `CC(=O)N[C@@H](C[S-])C(=O)O.O=[N+]([O-])O.[Ag+]`, for which the growth inhibition is -1.95% in assay [1]; 0.95% in assay [2]; 53.8% in assay [3]; 25.1% in assay [4]; 19.9% in assay [5]; 21.1% in assay [6].

In the case of `C#CCOC(C(=O)OC1CCN(C)CC1)(c1ccccc1)c1ccccc1`, the growth inhibition in assay [1] is -3.5%; in assay [2] it was -11.8%; in assay [3], -6.45%; in assay [4] it was -36.9%; in assay [5] it was 0.3%; in assay [6], -1.95%.

On to `Cc1[nH]cc2c1C(c1ccccc1F)=NCC(=O)N2`, for which the growth inhibition is 19.7% in assay [1]; -3.5% in assay [2]; 17.4% in assay [3]; -13.7% in assay [4]; 8.4% in assay [5]; 0.1% in assay [6].

Take `CN(C)C(=S)Oc1ccc(S(=O)(=O)F)cc1`: the growth inhibition in assay [1] was 34.2%; in assay [2], 17.2%; in assay [3], 14.6%; in assay [4], 22.6%; in assay [5] it was 8.65%; in assay [6], 20.9%.

`CN(C)c1ccc(C(=O)CCCN2CCC3(CC2)C(=O)NCN3c2ccccc2)cc1`: the growth inhibition in assay [1] is -13.9%; in assay [2] it was 8.95%; in assay [3], 5.9%; in assay [4], -40.8%; in assay [5] it was -1.05%; in assay [6], -11.5%.

`CO[C@H]1C=C[C@@]23c4cc5c(cc4CO[C@]2(O)CN(C)[C@H]3C1)OCO5`: the growth inhibition in assay [1] is -16.2%; in assay [2], -1.35%; in assay [3] it was -10.8%; in assay [4] it was -1.35%; in assay [5] it was 1.8%; in assay [6] it was -41%.

Take `[Ni+2].[O-]c1ccc(Cl)cc1C=NCc1ccccn1.[O-]c1ccc(Cl)cc1C=NCc1ccccn1`: the growth inhibition in assay [1] is 94.3% (active); in assay [2], 96.7% (active); in assay [3] it was 97.5% (active); in assay [4], 86.9% (active); in assay [5], 96.5% (active); in assay [6] it was 97.5% (active).

With `CCNC(=O)CCl`, the growth inhibition in assay [1] is 3.75%; in assay [2], 1.2%; in assay [3], 21.4%; in assay [4], -2%; in assay [5], -0.9%; in assay [6] it was 10.4%.

In the case of `O=C(O)CC(S)C(=O)O` (centres undefined), the growth inhibition in assay [1] is -19.1%; in assay [2], 10.4%; in assay [3], -3.7%; in assay [4], -38.3%; in assay [5], -9.85%; in assay [6] it was 14.6%.

As to `NNC(=O)NC(=O)NN`, the growth inhibition in assay [1] was 1.25%; in assay [2], 5.4%; in assay [3], 4.6%; in assay [4], -8.95%; in assay [5], -0.15%; in assay [6], 9.6%.

With `NC(=O)/C=C/C(=O)O`, the growth inhibition in assay [1] is 19%; in assay [2] it was 9.75%; in assay [3] it was 10.5%; in assay [4], -8.25%; in assay [5] it was 11%; in assay [6], 14%.

These data come from PubChem BioAssay (NCI).
